# Data reported in PMC5540273 (PLoS ONE, 2017).
# Legend:
# [1] = test system: CSNK2A1
# [2] = test system: DAPK1
# [3] = test system: DAPK3
# [4] = test system: DDR2
# [5] = test system: T1, DLK
# T1 construct: gene MAP3K12
# [6] = test system: T2, DMPK2
# T2 construct: gene CDC42BPG
# [7] = test system: DMPK
# [8] = test system: T3, DRAK1
# T3 construct: gene STK17A
# 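Further: kd values determined as follow-up on hits from a single-replicate KINOMEscan panel screen.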
compound,measurement,setting,value
Cc1cccc(-c2nc(Nc3ccc4[nH]ncc4c3)c3ccccc3n2)n1 [GW857175],Kd,[1],0.1 µM
Cc1ccccc1-n1cnc2c(N)ncnc21 [SKF-97510],Kd,[2],> 10 µM
Cc1cc(N2Cc3ccccc3C2)nc(Nc2ccc(S(=O)(=O)N3CCOCC3)cc2)n1.Cl [GSK1669917],Kd,[3],> 10 µM
CC(=O)Nc1nc2cnc(Nc3cc(NC(=O)c4cccc(CCC#N)c4)ccc3C)nc2s1,Kd,[4],> 10 µM
Cc1ccc(NC(=O)Nc2cc(C(C)(C)C)nn2-c2ccccc2)cc1 [GSK1014915],Kd,[4],0.41 µM
Cc1cc(-c2ccc3c(c2)CC[C@@H](N[C@@H](C)c2ccccc2)C3)cnc1N.Cl [GW412617],Kd,[5],0.28 µM
COc1ccc(CNC(=O)NC2CCN(c3ccnc(Nc4cc(OC)c(OC)c(OC)c4)n3)C2)cc1 (centres unmarked) [GSK1379748],Kd,[5],5.1 µM
COc1ccc2nc(-c3cccc(C)n3)nc(Nc3ccncc3)c2c1 [GSK204919],Kd,[6],0.51 µM
Cc1cccc(-c2nc(C)cc(Nc3ccncc3)n2)n1 [GSK257997],Kd,[6],0.56 µM
Nc1nc(-c2nccs2)c(-c2ccnc3ccccc23)s1 [GW693542],Kd,[7],> 10 µM
C[C@@H]1CCCCN1c1cc(-c2ccc3c(N)n[nH]c3c2)nc(N)n1 [GSK2258759],Kd,[8],0.088 µM
